molecular target: NADPH oxidase 4 (Homo sapiens) (UniProt Q9NPH5); assay: NOX4-dependent H2O2 signal modulators, primary screen, NOX inhibitor project, cell-based, HEK293-NOX4, tetracycline-induced, Amplex Red fluorescence (AID 1160); settings: 45 min, higher = more signal, called active from +8 up or from −8 down
Sequence (Q9NPH5 whole entry, looked up): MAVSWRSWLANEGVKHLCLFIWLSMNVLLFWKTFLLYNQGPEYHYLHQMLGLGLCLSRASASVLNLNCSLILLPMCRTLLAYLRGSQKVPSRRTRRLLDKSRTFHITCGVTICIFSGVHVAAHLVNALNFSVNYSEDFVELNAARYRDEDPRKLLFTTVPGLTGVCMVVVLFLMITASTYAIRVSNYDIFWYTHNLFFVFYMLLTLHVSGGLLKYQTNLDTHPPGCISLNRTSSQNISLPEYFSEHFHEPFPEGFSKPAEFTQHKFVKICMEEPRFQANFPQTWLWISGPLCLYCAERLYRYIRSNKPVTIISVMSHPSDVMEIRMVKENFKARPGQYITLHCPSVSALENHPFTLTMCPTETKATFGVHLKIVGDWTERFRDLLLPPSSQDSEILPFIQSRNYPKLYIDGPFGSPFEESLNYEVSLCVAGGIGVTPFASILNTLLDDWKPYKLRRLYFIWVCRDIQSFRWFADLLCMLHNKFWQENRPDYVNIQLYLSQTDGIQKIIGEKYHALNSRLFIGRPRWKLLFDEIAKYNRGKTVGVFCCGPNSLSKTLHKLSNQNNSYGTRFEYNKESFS

z-score, inactive:
[N-]=[N+]=NCc1ccccc1[C@@H]1OC(c2ccc(OCCCO)cc2)=N[C@]1(CCS(=O)(=O)c1ccccc1)C(=O)O 1.33
CC1CC/C=C\[C@H]2OC34C=CCN(c5ccc(Cl)cc5)C(=O)[C@H]3N(C(C)CO)C(=O)[C@]4(C)C2C(=O)O1 (stereo not given in full) -0.383
C=CC[C@]1(C(=O)N2CCCCC2)N=C(c2ccc(OCCCO)cc2)O[C@H]1c1ccccc1CN=[N+]=[N-] -0.616
COc1ccc([Si](C)(C)[C@H]2[C@H](CC(=O)N3CCC[C@H]3CO)O[C@@]3(C(=O)N(Cc4ccc(N5CCOC5=O)cc4)c4ccccc43)[C@@H]2C)cc1 -0.0662
Cc1cc(C)c(C(O)C2C=CC3C(=O)N(c4ccccc4)C(=O)C3N2Nc2ccccc2F)c(C)c1 (stereo not given) -0.918
CC[C@@H]1O[Si](C(C)C)(C(C)C)c2c1cc(-c1cc(C)c(OC)c(C)c1)nc2-c1ccc(Oc2ccccc2)cc1 -0.672
O[C@@H](Cc1ccccc1)[C@@H](/C=C/C1CC1)N(CC#Cc1ccccc1)Cc1ccccc1Br 0.221
COC(=O)C/C=C/C[C@]1(O)C(=O)N(C)c2ccccc21 0.4
C=CC[C@@]1(C(=O)NCCCOC)N=C(c2ccc(OCCCO)cc2)O[C@@H]1c1ccccc1N=[N+]=[N-] -0.66
COC(=O)[C@@H]1N=C(c2ccc(OCCCO)cc2)O[C@@H]1C 0.134
CCCC=C(CCC)[C@@H](NC(=O)c1cccs1)c1ccc(C(=O)OC)cc1 1.74
COc1cc(NN2C(C(O)c3cc(OC)c(OC)c(OC)c3)C=CC3C(=O)N(C)C(=O)C32)cc(OC)c1OC (stereo not given) -2.26
COc1cc(OC)c(C(O)C2C=CC3C(=O)N(Cc4ccccc4)C(=O)C3N2n2cnnc2)cc1Br (stereo not given) -1.35
C=CCC(OC(C)=O)[C@@H]1[C@@H](N(Cc2cc3ccccc3o2)C(=O)Cc2ccc(F)cc2)c2cc(OCCCO)ccc2N1C(=O)Cc1ccc2ccccc2c1 (stereo not given in full) 0.88
COc1ccc(CCNC(=O)[C@@H]2c3ccccc3C(=O)N(C3CCCCC3)[C@H]2c2ccc(CO)cc2)cc1 -0.546
C[N+](C)(C)CCCC[C@@H]1NC(=O)[C@@H]2C[C@H](C(=O)NCCCCCCN)[C@H](c3cccc(OCCO)c3)N2C1=O 0.0305
O=C1C2C=CC(C(O)C3CC=CCC3)N(Nc3ccccc3)C2C(=O)N1c1ccccc1 (stereo not given) -4.95
O=C1C2C=CC(C(O)c3ccco3)N(Nc3ccccc3F)C2C(=O)N1c1ccccc1 (stereo not given) 0.251
COC(=O)c1c(CC[C@@H](CO)NC(=O)N2CCC[C@H]2Cn2cc(C3(O)CCCCC3)nn2)oc(C(C)=O)c1C(=O)OC -0.981
C=C(/C(=C/C[C@H](OC(=O)c1ccncc1)c1ccc(CO)o1)c1cnc2ccccc2c1)C(C)C 0.0654
COCC(=C=CC[C@H](O)c1ccccc1OCCO)C[C@H](O)c1ccccn1 -0.831
CC(C)c1ccc(NN2C(C(O)c3ccc(F)cc3)C=CC3C(=O)N(c4ccccc4)C(=O)C32)cc1 (stereo not given) -2.78
CO[C@H]1O[C@H](CO)[C@@H](OC(=O)Nc2ccc3c(c2)OCO3)[C@H](OC(=O)Nc2ccc3c(c2)OCO3)[C@@H]1OC(=O)Nc1ccc2c(c1)OCO2 -1.19
CCCNC(=O)[C@@H]1c2ccccc2C(=O)N(Cc2ccc(OC(F)(F)F)cc2)[C@H]1c1ccc(CO)cc1 0.184
CCOC(=O)C[C@H]1[C@H](OC(=O)c2cc3ccccc3oc2=O)[C@@H](NC(=O)c2ccccc2)c2cc(OCCCO)ccc2N1C(=O)c1ccccc1 -1.07
CCCNC(=O)[C@@]1(C)c2ccccc2C(=O)N(c2ccc(C)cn2)[C@H]1c1ccc(CO)cc1 0.155
CC(C)C(O)C1C=CC2C(=O)N(c3ccccc3)C(=O)C2N1Nc1ccccc1 (stereo not given) -4.05
CCCCC(CC)C(O)C1C=CC2C(=O)N(c3ccccc3)C(=O)C2N1Nc1ccc(C#N)cc1 (stereo not given) -2.2
COc1ccc(CCNC(=O)[C@@]2(Cc3ccccc3I)c3ccccc3C(=O)N(C3CCCCC3)[C@H]2c2ccc(CO)cc2)cc1 -1.09
[N-]=[N+]=Nc1ccccc1C[C@@]1(C(N)=O)N=C(c2ccc(OCCCO)cc2)O[C@@H]1c1ccccc1N=[N+]=[N-] -1.11
C=CCN1C(=O)[C@]2(CCS(=O)(=O)c3ccccc3)N=C(c3ccc(OCCCO)cc3)O[C@@H]2c2ccccc21 0.835
NC(=O)NCC#Cc1ccc2c(c1)[C@]1(C(=O)N2)[C@H](c2ccccc2OCCO)N2[C@H](c3ccccc3)[C@H](c3ccccc3)OC(=O)[C@H]2[C@@H]1C(=O)O 0.517
NCCCCCNC(=O)[C@H]1C[C@H]2C(=O)N3CCC[C@H]3C(=O)N2[C@H]1c1cccc(OCCO)c1 0.413
COc1ccc([Si](C)(C)[C@@H]2[C@@H](CCO)O[C@]3(C(=O)N(Cc4cccc(NC(=O)[C@H](C)O)c4)c4ccccc43)[C@H]2C)cc1 0.436
CCCCN1CC=CC23O[C@@H]4/C=C\CCCOC(=O)C4[C@H]2C(=O)N(CCO)[C@@H]3C1=O (stereo not given in full) 0.314

— PubChem BioAssay
